Assay outcomes as filed in PubChem.
CYP2C19 inh – human CYP2C19 inhibition; P33261; CYP2C19 Supersomes, luciferin-H EGE luminescence, 30 min; inhibition, % at 5 µM; 96,000 tested, 21% active; AID 778;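 active = CYP2C19 inhibition above a set limit at 5 µM in the primary screen, cut at about 50% in these data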
CYP2C9 inh – human CYP2C9 inhibition; AID 777; 96,000 tested, 20% active; inhibition, % at 5 µM; CYP2C9 Supersomes, luciferin-H conversion, luminescence; P11712;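 active = blocking of liver enzyme CYP2C9 beyond about 50% at 5 µM, limit read from the data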
Target sequence (P11712 whole entry, looked up): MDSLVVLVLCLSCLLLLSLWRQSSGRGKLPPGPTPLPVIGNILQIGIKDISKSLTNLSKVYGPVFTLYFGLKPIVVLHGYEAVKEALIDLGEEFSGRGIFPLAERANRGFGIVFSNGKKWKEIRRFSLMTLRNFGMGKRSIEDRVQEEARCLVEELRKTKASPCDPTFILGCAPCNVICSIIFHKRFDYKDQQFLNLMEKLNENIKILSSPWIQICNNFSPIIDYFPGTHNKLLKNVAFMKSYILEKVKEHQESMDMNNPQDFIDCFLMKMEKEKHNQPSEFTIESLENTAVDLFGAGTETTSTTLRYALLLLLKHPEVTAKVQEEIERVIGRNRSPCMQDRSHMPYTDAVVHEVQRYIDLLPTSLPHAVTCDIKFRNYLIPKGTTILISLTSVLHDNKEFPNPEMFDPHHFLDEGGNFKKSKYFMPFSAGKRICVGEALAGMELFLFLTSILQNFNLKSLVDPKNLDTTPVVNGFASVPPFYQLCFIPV
CYP2C19 activ – cytochrome P450 2C19 (human) activation | P33261 | recombinant CYP2C19, luciferin-H EGE luminescence; hits give high values; 0 = fully inhibited enzyme, 1 = untreated enzyme | activation factor at 5 µM | 96,000 tested, under 10 active | AID 1025;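 active = activation factor of at least 2 at 5 µM in the primary screen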
CYP2C9 act – activators of human CYP2C9. P11712. recombinant CYP2C9, luciferin-H conversion, luminescence; hits give high values; factor 1 = untreated enzyme, 0 = blocked. activation factor at 5 µM. 96,000 tested, 1.4% active. AID 1024;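 active = activation factor of 2 or more for CYP2C9 at a 5 µM dose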
EphB4 antag – EphB4-ephrin-B2 interaction antagonism; P54760; EphB4 LBD / TNYL-RAW-Alexa532 peptide, fluorescence polarization; inhibition, % at 7 µM; 97,000 tested, 0.15% active;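 active = inhibition above the screen-wide mean inhibition plus 3 SD, cut at about 15% in these data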
Numbers stand for hits; . = inactive; / = no result shown. An excerpt weighted towards active compounds, which were near 27% of everything screened.

SMILES	CYP2C19 inh	CYP2C9 inh	CYP2C19 activ	CYP2C9 act	EphB4 antag
CCOC(=O)c1oc2ccc(S(=O)(=O)n3nc(-c4ccc(C)cc4)cc3N)cc2c1C	.	96.4	.	.	.
Cc1cc(C(=O)NNC(=S)NC(=O)/C=C/c2ccccc2Cl)n[nH]1	.	.	.	.	.
COC(=O)Cn1cnc2c(C#N)c3n(c2c1=O)CCCCC3	.	.	.	.	.
CCC(C)Cn1c(C)nc2ccccc21 (stereo not drawn)	52.3	.	.	.	.
Fc1ccccc1N1CCN(C2CCN(Cc3c[nH]c4ccccc34)CC2)CC1	.	.	.	.	/
N#Cc1nc(-c2ccccc2)oc1NCCN1CCCCC1	.	.	.	.	.
O=C(CSc1ncc(-c2ccc(F)cc2)n1Cc1ccco1)Nc1nccs1	.	.	.	.	.
CC(C)[C@H](NC(=O)NC1CCCC1)C(=O)O	.	.	.	.	.
CCN(C(=O)CSc1ccc2c(c1)OCCO2)C1CCS(=O)(=O)C1 (stereo not drawn)	.	.	.	.	.
COc1ccc(C2=Nn3c(nnc3-c3ccccc3)SC2)cc1OC	72.0	.	.	.	.
CCn1c(=O)[nH]c2cc(C(=O)N3CCN(c4ccccc4)CC3)ccc2c1=O	.	.	.	.	.
N#Cc1ccc(-c2cccnc2)nc1SCC(=O)Nc1sc2c(c1C#N)CCC2	.	.	.	.	/
Cn1cc([N+](=O)[O-])c(C(=O)Nc2cc(Oc3cccnc3)cc([N+](=O)[O-])c2)n1	72.4	78.1	.	.	.
CCNC(=O)n1nccc1C(C)Oc1cccc(C(F)(F)F)c1 (stereo not drawn)	56	.	.	.	.
COc1ccc(CC(=O)N2CCC(Nc3nc4ccccc4n3Cc3ccc(F)cc3)CC2)cc1	/	/	/	/	.
CC(=O)Cn1c(N2CCC(Cc3ccccc3)CC2)nc2c1c(=O)[nH]c(=O)n2C	50	.	.	.	.
O=C(CSc1ccccc1)N1CCN(c2ccccc2)CC1	/	/	/	/	.
O=S(=O)(c1cccc(Cl)c1Cl)N1CCCCC1	83.2	.	.	2.7	.
COCC(=O)N(CCc1ccc(OC)c(OC)c1)Cc1nc2ccccc2c(=O)[nH]1	58	.	.	.	.
O=C(c1ccco1)N(CCCN1CCOCC1)c1nc(-c2ccc(F)cc2)cs1	.	67	.	.	.
C/C(=C\C(=O)c1ccncc1)Nc1ccccc1O	97	.	.	.	.
O=C(NCCCN1CCc2ccccc2C1)C1CCN(c2nnc(-n3cccc3)s2)CC1	.	.	.	.	/
O=C(c1ccc(=O)n(Cc2ccccc2)n1)N1CCN(C/C=C/c2ccccc2)CC1	69	92	.	.	.
COCCN(C(=O)c1ccccc1)c1nnc(-c2cccnc2)s1	.	.	.	.	.
O=C(CSc1nc2ccc(Cl)cc2o1)NCc1ccc2c(c1)OCO2	.	61	.	.	.
SMILES	CYP2C19 inh	CYP2C9 inh	CYP2C19 activ	CYP2C9 act	EphB4 antag
C=CCOc1nc(N2CCCC2)nc(N2CCCC2)n1	.	.	.	.	.
CCOC(=O)c1nn(C23CC4CC(CC(C4)C2)C3)c2c1C(=O)N(c1ccc(C)cc1)C2=O	.	.	.	.	.
COc1cc(C(=O)Oc2ccccc2/C=N/NC(=O)c2ccc(Cl)cc2Cl)cc(OC)c1OC	.	97.2	.	.	.
CCCN(CCC)C(=O)C1CCN(c2cc(C)nc3c(-c4ccc(OC)c(OC)c4)c(C)nn23)CC1	.	51	.	.	.
Cc1csc2nnc(N)n12	.	.	.	.	.
CCCC(C)C(=O)Nc1nc(C)c(-c2csc(Nc3cc(OC)ccc3OC)n2)s1 (stereo not drawn)	.	53.4	.	.	.
Cc1cc(=O)n(CNC(=O)c2ccccc2)c(=S)[nH]1	.	.	.	.	.
O=c1[nH]c2ccccc2n1CCCSc1cnc2ccccc2n1	63	85	.	.	.
O=C(Nc1ccccc1)c1ccc(NCC2CCCO2)c(S(=O)(=O)N2CCOCC2)c1 (stereo not drawn)	/	/	/	/	.
O=C(Nc1ccc(Cl)cc1Cl)C1CCC(=O)N1Cc1ccccc1Cl (stereo not drawn)	51	.	.	.	.
CSCCC(NS(=O)(=O)c1ccc2c(c1)OCCO2)C(=O)NCCc1ccccn1 (stereo not drawn)	.	.	.	.	.
CCOC(=O)C1CCN(c2c(NCc3ccc(C(=O)NC4CCCC4)cc3)c(=O)c2=O)CC1	.	60.6	.	.	.
C1=Nc2c(NCc3ccccc3)ncnc2Oc2ccccc21	.	.	.	.	.
COc1ccc(OC)c(NC(=O)CN(c2ccc(C(C)C)cc2)S(=O)(=O)c2c(C)noc2C)c1	75	94	.	.	.
Nc1c(C(=O)NCc2ccc(Cl)cc2)sc2nc3c(c(C(F)(F)F)c12)CCC3	.	60.7	.	.	.
